Laboratory results as given in the supplement of paper PMC12350171.
Structures can show the parent of a compound that is named as a salt. A number with no mark means an inactive call.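 How the source made its calls: active = AUC significantly below DMSO controls by Student t-fit with adjusted P under 0.01; inactive = not significantly reduced.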

What follows are compounds tested on Salmonella enterica typhimurium (assay: growth AUC normalised to DMSO control (fraction of control); higher = less growth inhibition, active = hit call of the paper). Conditions: 20 µM.
Outline: (§1)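 Three biological replicates were carried out, with OD578 read hourly for 24 h. Before inoculation at a starting OD578 of 0.01, pathogens were passaged anaerobically twice; plates were pre-reduced mGAM containing 20 μM compound and 1% DMSO, sealed with breathable membranes, and the Haemophilus parainfluenzae medium carried added hemin and NAD. Area under each growth curve was calculated by the trapezoidal rule up to the exponential-to-stationary transition and normalised to DMSO controls on the same plate.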

| Structure (SMILES) | growth AUC normalised to DMSO control |
| --- | --- |
| O=C(CCCN1CCC(n2c(=O)[nH]c3ccccc32)CC1)c1ccc(F)cc1 [Benperidol] | 0.981 |
| C[N+](C)(C)CCCCCCCCCC[N+](C)(C)C [Decamethonium bromide] | 1 |
| CCN[C@@H](C)Cc1cccc(C(F)(F)F)c1 [Dexfenfluramine hydrochloride] | 0.995 |
| C=C(C)[C@@H]1[C@H]2OC(=O)[C@@H]1[C@]1(O)C[C@H]3O[C@]34C(=O)O[C@H]2[C@]14C [Picrotoxinin] | 1 |
| CC(C)(C)NCC(O)c1ccccc1Cl (stereo unspecified) [Tulobuterol hydrochloride] | 1 |
| Fc1ccc(C(OCCN2CCN(CCCc3ccccc3)CC2)c2ccc(F)cc2)cc1 | 1 |
| C=C1CC[C@@]2(O)[C@H]3Cc4ccc(O)c5c4[C@@]2(CCN3CC2CC2)[C@H]1O5 [Nalmefene hydrochloride] | 1.01 |
| C1CCc2nnnn2CC1 [Pentylenetetrazole] | 0.978 |
| CCOC(=O)c1cncn1[C@H](C)c1ccccc1 [Etomidate] | 1.01 |
| CC(C)CC(N(C)C)C1(c2ccc(Cl)cc2)CCC1 (stereo unspecified) [Sibutramine hydrochloride] | 1 |
| C[N+]12CCC(CC1)C(OC(=O)C(O)(c1ccccc1)c1ccccc1)C2 (stereo unspecified) [Clidinium bromide] | 0.969 |
| CN(C)[C@@H]1C(=O)C(C(N)=O)=C(O)[C@@]2(O)C(=O)C3=C(O)c4c(O)ccc(Cl)c4[C@@](C)(O)[C@H]3C[C@@H]12 [Chlortetracycline hydrochloride] | 0.00172 (active) |
| C[N+]1(C)[C@@H]2CC[C@H]1C[C@@H](OC(=O)C(CO)c1ccccc1)C2 (stereo partly specified) [Methylatropine nitrate] | 1.01 |
| CC(C)N(CCC(C(N)=O)(c1ccccc1)c1ccccn1)C(C)C (stereo unspecified) [Disopyramide] | 0.993 |
| CNC(=O)Oc1ccc2c(c1)[C@]1(C)CCN(C)[C@@H]1N2C [Eserine hemisulfate salt] | 1.01 |
| CN1[C@@H]2CC[C@H]1C[C@@H](OC(=O)C(CO)c1ccccc1)C2 (stereo partly specified) [Atropine sulfate monohydrate] | 1.01 |
| COc1ccc(C(CN(C)C)C2(O)CCCCC2)cc1 (stereo unspecified) [Venlafaxine] | 0.98 |
| NCCc1c[nH]c2ccc(O)cc12 [Serotonin hydrochloride] | 0.983 |
| CC(CCc1ccccc1)NC(C)C(O)c1ccc(O)cc1 (stereo unspecified) [Nylidrin] | 0.987 |
| C[N+]1(C)CCOC(O)(c2ccc(-c3ccc(C4(O)C[N+](C)(C)CCO4)cc3)cc2)C1 (stereo unspecified) [Hemicholinium bromide] | 1 |
| CC(=O)O[C@H]1C[C@@H]2CC[C@@H]3[C@H](CC[C@@]4(C)[C@H]3C[C@H]([N+]3(C)CCCCC3)[C@@H]4OC(C)=O)[C@@]2(C)C[C@@H]1[N+]1(C)CCCCC1 [Pancuronium bromide] | 1.01 |
| O=C1CC[C@@]2(O)[C@H]3Cc4ccc(O)c5c4[C@@]2(CCN3CC2CC2)[C@H]1O5 [Naltrexone hydrochloride dihydrate] | 1 |
| CC(Cc1ccccc1)NCCC(c1ccccc1)c1ccccc1 (stereo unspecified) [Prenylamine lactate] | 1.01 |
| CCC1(CC)C(=O)C=CNC1=O [Pyrithyldione] | 0.992 |
| COc1cc2c(c(OC)c1OC)-c1ccc(OC)c(=O)cc1[C@@H](NC(C)=O)CC2 [Colchicine] | 0.988 |
| COc1cc([C@@H]2c3cc4c(cc3[C@H](O)[C@H]3COC(=O)[C@H]23)OCO4)cc(OC)c1OC [Podophyllotoxin] | 0.999 |
| Oc1ccc2c3c1O[C@H]1[C@@H](O)CC[C@@]4(O)[C@@H](C2)N(CC2CCC2)CC[C@]314 [Nalbuphine hydrochloride] | 0.984 |

What follows are compounds tested on Shigella flexneri in the same assay as above. Conditions: 20 µM.
Outline: as §1

| Structure (SMILES) | growth AUC normalised to DMSO control |
| --- | --- |
| C=CCC1(CC(C)C)C(=O)NC(=O)NC1=O [Butalbital] | 0.999 |
| CC1C=CC=CCCC=CC=CC=CC=CC(OC2OC(C)C(O)C(N)C2O)CC2OC(O)(CC(O)C(O)CCC(O)CC(O)CC(O)CC(=O)OC(C)C(C)C1O)CC(O)C2C(=O)O (stereo unspecified) [Nystatine] | 0.959 |
| O=C(CCCN1CCC2(CC1)C(=O)NCN2c1ccccc1)c1ccc(F)cc1 [Spiperone] | 0.978 |
| COc1ccc(OC)c(C(O)C(C)N)c1 (stereo unspecified) [Methoxamine hydrochloride] | 0.984 |
| CC(C)(C)NCC(O)c1cc(Cl)c(N)c(Cl)c1 (stereo unspecified) [Clenbuterol hydrochloride] | 0.979 |
| COc1ccc(CN2CCNCC2)c(OC)c1OC [Trimetazidine dihydrochloride] | 1.03 |
| CC[N+]1(C)CCCC(OC(=O)C(O)(c2ccccc2)c2ccccc2)C1 (stereo unspecified) [Pipenzolate bromide] | 0.977 |
| NCC(O)c1ccc(O)cc1 (stereo unspecified) [Octopamine hydrochloride] | 0.999 |
| CC(=O)NC1CCSC1=O (stereo unspecified) [Citiolone] | 1 |
| O=[N+]([O-])O[C@@H]1CO[C@H]2[C@@H]1OC[C@@H]2O [Isosorbide mononitrate] | 1.03 |
| C=C1C[C@@H]2[C@H](CC[C@]3(C)C(=O)CC[C@@H]23)[C@@]2(C)C=CC(=O)C=C12 [Exemestane] | 0.953 |
| O=c1c2ccccc2[se]n1-c1ccccc1 [Ebselen] | 1.03 |
| O=C(CCCN1CCC(n2c(=O)[nH]c3ccccc32)CC1)c1ccc(F)cc1 [Benperidol] | 0.998 |
| C[N+](C)(C)CCCCCCCCCC[N+](C)(C)C [Decamethonium bromide] | 1.03 |
| CCN[C@@H](C)Cc1cccc(C(F)(F)F)c1 [Dexfenfluramine hydrochloride] | 1.02 |
| C=C(C)[C@@H]1[C@H]2OC(=O)[C@@H]1[C@]1(O)C[C@H]3O[C@]34C(=O)O[C@H]2[C@]14C [Picrotoxinin] | 0.96 |
| CC(C)(C)NCC(O)c1ccccc1Cl (stereo unspecified) [Tulobuterol hydrochloride] | 1.01 |
| Fc1ccc(C(OCCN2CCN(CCCc3ccccc3)CC2)c2ccc(F)cc2)cc1 | 0.998 |
| C=C1CC[C@@]2(O)[C@H]3Cc4ccc(O)c5c4[C@@]2(CCN3CC2CC2)[C@H]1O5 [Nalmefene hydrochloride] | 1.03 |
| C1CCc2nnnn2CC1 [Pentylenetetrazole] | 1.01 |

| Structure (SMILES) | growth AUC normalised to DMSO control |
| --- | --- |
| CCOC(=O)c1cncn1[C@H](C)c1ccccc1 [Etomidate] | 1 |
| CC(C)CC(N(C)C)C1(c2ccc(Cl)cc2)CCC1 (stereo unspecified) [Sibutramine hydrochloride] | 0.971 |
| C[N+]12CCC(CC1)C(OC(=O)C(O)(c1ccccc1)c1ccccc1)C2 (stereo unspecified) [Clidinium bromide] | 0.975 |
| CN(C)[C@@H]1C(=O)C(C(N)=O)=C(O)[C@@]2(O)C(=O)C3=C(O)c4c(O)ccc(Cl)c4[C@@](C)(O)[C@H]3C[C@@H]12 [Chlortetracycline hydrochloride] | 0.0163 (active) |
| C[N+]1(C)[C@@H]2CC[C@H]1C[C@@H](OC(=O)C(CO)c1ccccc1)C2 (stereo partly specified) [Methylatropine nitrate] | 1.03 |
| CC(C)N(CCC(C(N)=O)(c1ccccc1)c1ccccn1)C(C)C (stereo unspecified) [Disopyramide] | 0.988 |
| CNC(=O)Oc1ccc2c(c1)[C@]1(C)CCN(C)[C@@H]1N2C [Eserine hemisulfate salt] | 1.02 |
| CN1[C@@H]2CC[C@H]1C[C@@H](OC(=O)C(CO)c1ccccc1)C2 (stereo partly specified) [Atropine sulfate monohydrate] | 1.06 |
| COc1ccc(C(CN(C)C)C2(O)CCCCC2)cc1 (stereo unspecified) [Venlafaxine] | 0.957 |
| NCCc1c[nH]c2ccc(O)cc12 [Serotonin hydrochloride] | 1.02 |
| CC(CCc1ccccc1)NC(C)C(O)c1ccc(O)cc1 (stereo unspecified) [Nylidrin] | 0.994 |
| C[N+]1(C)CCOC(O)(c2ccc(-c3ccc(C4(O)C[N+](C)(C)CCO4)cc3)cc2)C1 (stereo unspecified) [Hemicholinium bromide] | 1.03 |
| CC(=O)O[C@H]1C[C@@H]2CC[C@@H]3[C@H](CC[C@@]4(C)[C@H]3C[C@H]([N+]3(C)CCCCC3)[C@@H]4OC(C)=O)[C@@]2(C)C[C@@H]1[N+]1(C)CCCCC1 [Pancuronium bromide] | 1.05 |
| O=C1CC[C@@]2(O)[C@H]3Cc4ccc(O)c5c4[C@@]2(CCN3CC2CC2)[C@H]1O5 [Naltrexone hydrochloride dihydrate] | 0.992 |
| CC(Cc1ccccc1)NCCC(c1ccccc1)c1ccccc1 (stereo unspecified) [Prenylamine lactate] | 1.07 |
| CCC1(CC)C(=O)C=CNC1=O [Pyrithyldione] | 1 |
| COc1cc2c(c(OC)c1OC)-c1ccc(OC)c(=O)cc1[C@@H](NC(C)=O)CC2 [Colchicine] | 0.964 |
| COc1cc([C@@H]2c3cc4c(cc3[C@H](O)[C@H]3COC(=O)[C@H]23)OCO4)cc(OC)c1OC [Podophyllotoxin] | 0.999 |
| Oc1ccc2c3c1O[C@H]1[C@@H](O)CC[C@@]4(O)[C@@H](C2)N(CC2CCC2)CC[C@]314 [Nalbuphine hydrochloride] | 0.974 |
